In PubChem BioAssay (EPA / NIEHS):
Calls of active or inactive are those of the source. Rule for the calls: active = hit-call score of the fitted dose curve at least 0.9, where 1 is the maximum; inactive = score below 0.9.

What was measured:
Conditions in all cases: mRNA level, 48 h; actives raise or lower the signal
[1] = read-out: Cytochrome P450 3A4 (Homo sapiens) (UniProt P08684); assay: LTEA_HepaRG_CYP3A4: Life Technologies and Expression Analysis (LTEA) Assay for CYP3A4 using HepaRG (AID 2283487)
Procedure, shortened: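 CYP3A4 transcript measured by TaqMan qRT-PCR and normalized to three housekeeping genes after 48 h chemical exposure of human HepaRG cells. Top concentration 100 uM, half-log steps, 0.5% DMSO vehicle; gain or loss fitted against DMSO baseline.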

[2] = read-out: Pro-epidermal growth factor (Homo sapiens) (UniProt P01133); assay: LTEA_HepaRG_EGF: Life Technologies and Expression Analysis (LTEA) Assay for Epidermal growth factor (EGF) using HepaRG (AID 2283489)
Procedure, shortened: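 EGF expression changes in human HepaRG cells are scored by bidirectional fitting relative to 0.5% DMSO controls. Chemicals are tested at eight half-log concentrations up to 100 uM for 48 h in serum-free induction medium.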

[3] = read-out: Early growth response protein 1 (EGR1) transcription factor, EGR1 (gene 1958); assay: LTEA_HepaRG_EGR1: Life Technologies and Expression Analysis (LTEA) Assay for Early growth response protein 1 (EGR1) transcription factor using HepaRG (AID 2283490)
Procedure, shortened: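 Differentiated human HepaRG cells in serum-free induction medium were exposed in duplicate for 48 h to eight concentrations (top 100 uM, half-log steps) in 0.5% DMSO. EGR1 mRNA was quantified by qRT-PCR, normalized to ACTB, GAPDH and POLR2A, and fitted bidirectionally versus DMSO.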

[4] = read-out: Ezrin (EZR), EZR (gene 7430); assay: LTEA_HepaRG_EZR: Life Technologies and Expression Analysis (LTEA) Assay for Ezrin (EZR) using HepaRG (AID 2283491)
Procedure, shortened: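 HepaRG, 48 h chemical exposure, 8-pt half-log series from 100 uM, 0.5% DMSO vehicle, duplicates. Read-out: EZR mRNA by TaqMan qRT-PCR (Fluidigm array), housekeeping-normalized; bidirectional curve fit vs DMSO baseline.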

[5] = read-out: Cytochrome P450 3A7 (Homo sapiens) (UniProt P24462); assay: LTEA_HepaRG_CYP3A7: Life Technologies and Expression Analysis (LTEA) Assay for CYP3A7 using HepaRG (AID 2283492)
Procedure, shortened: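 Cells were thawed, plated, cultured 48 h, then treated for a further 48 h with chemicals (eight-point half-log series from 100 uM, 0.5% DMSO). RNA was isolated and CYP3A7 expression quantified by qRT-PCR normalised to ACTB, GAPDH and POLR2A.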

CYP3A5 (gene 1577) = assay: LTEA_HepaRG_CYP3A5: Life Technologies and Expression Analysis (LTEA) Assay for CYP3A5 using HepaRG (AID 2283493)
Procedure, shortened: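 mRNA induction or loss of CYP3A5 assessed in HepaRG after 48 h dosing, 100 uM top concentration, duplicate wells; TaqMan qRT-PCR with ACTB, GAPDH, POLR2A normalization; 0.5% DMSO as negative control.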

[6] = read-out: Fatty Acid-Binding Protein 1 (FABP1), FABP1 (gene 2168); assay: LTEA_HepaRG_FABP1: Life Technologies and Expression Analysis (LTEA) Assay for Fatty Acid-Binding Protein 1 (FABP1) using HepaRG (AID 2283494)
Procedure, shortened: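 Differentiated human HepaRG cells were exposed in duplicate for 48 h in serum-free induction medium to 8-point half-log concentration series topping at 100 uM in 0.5% DMSO. FABP1 mRNA measured by TaqMan qRT-PCR, normalized to ACTB/GAPDH/POLR2A; bidirectional fit versus DMSO.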

[7] = read-out: Cytochrome P450 4A22 (Homo sapiens) (UniProt Q5TCH4); assay: LTEA_HepaRG_CYP4A22: Life Technologies and Expression Analysis (LTEA) Assay for Cytochrome P450 4A22 (CYP4A22) using HepaRG (AID 2283495)
Procedure, shortened: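 Cryopreserved HepaRG cells, plated and cultured 48 h, then switched to serum-free induction medium and treated 48 h (duplicates, up to 100 uM, half-log steps, 0.5% DMSO). Expression change of CYP4A22 was fitted bidirectionally against vehicle.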

[8] = read-out: Cytochrome P450 7A1 (Homo sapiens) (UniProt P22680); assay: LTEA_HepaRG_CYP7A1: Life Technologies and Expression Analysis (LTEA) Assay for Cytochrome P450 7A1 (CYP7A1) using HepaRG (AID 2283496)
Procedure, shortened: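 Gene expression endpoint in human HepaRG liver cells treated for 48 h with test chemicals (up to 100 uM, 0.5% DMSO). Values come from bidirectional concentration-response fitting versus DMSO.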

[9] = read-out: Glutathione S-Transferase (GSTA2), GSTA2 (gene 2939); assay: LTEA_HepaRG_GSTA2: Life Technologies and Expression Analysis (LTEA) Assay for Glutathione S-Transferase (GSTA2) using HepaRG (AID 2283497)
Procedure, shortened: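 Human HepaRG cells, plated 48 h, then exposed in serum-free induction medium for 48 h to eight half-log concentrations up to 100 uM in 0.5% DMSO, duplicate. GSTA2 mRNA by qRT-PCR, normalized to ACTB/GAPDH/POLR2A; bidirectional fit versus DMSO.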

[10] = read-out: Glutamate-cysteine ligase catalytic (GCLC), GCLC (gene 2729); assay: LTEA_HepaRG_GCLC: Life Technologies and Expression Analysis (LTEA) Assay for Glutamate-cysteine ligase catalytic (GCLC) using HepaRG (AID 2283498)
Procedure, shortened: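 Differentiated human HepaRG cells, plated 48 h then switched to serum-free induction medium, were exposed in duplicate for 48 h to 8 half-log concentrations topping at 100 uM in 0.5% DMSO. GCLC mRNA was quantified by qRT-PCR against ACTB, GAPDH and POLR2A.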

[11] = read-out: Glutamate-cysteine ligase regulatory (GCLM), GCLM (gene 2730); assay: LTEA_HepaRG_GCLM: Life Technologies and Expression Analysis (LTEA) Assay for Glutamate-cysteine ligase regulatory (GCLM) using HepaRG (AID 2283500)
Procedure, shortened: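 Human liver HepaRG cultures receive test chemicals for 48 hours at up to 100 uM in 0.5% DMSO. GCLM expression is measured by qRT-PCR and analysed for increases or decreases against vehicle.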

[12] = read-out: Glutathione S-transferase M3 (GSTM3), GSTM3 (gene 2947); assay: LTEA_HepaRG_GSTM3: Life Technologies and Expression Analysis (LTEA) Assay for Glutathione S-transferase M3 (GSTM3) using HepaRG (AID 2283501)
Procedure, shortened: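 Changes in GSTM3 expression, an oxidative-stress marker, were scored by bidirectional curve fitting against 0.5% DMSO vehicle. Human HepaRG cultures received chemicals for 48 h in duplicate, highest concentration 100 uM with half-log dilutions.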

[13] = read-out: Heat shock 70 kDa protein 1 (HSPA1A), gene 3303; assay: LTEA_HepaRG_HSPA1A: Life Technologies and Expression Analysis (LTEA) Assay for Heat shock 70 kDa protein 1 (HSPA1A) using HepaRG (AID 2283502)
Procedure, shortened: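 HSPA1A induction in human HepaRG liver cells is measured after 48 h of chemical treatment (100 uM maximum, 0.5% DMSO vehicle). Expression comes from qRT-PCR normalized to endogenous controls.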

[14] = read-out: Hypoxia-inducible factor 1-alpha (Homo sapiens) (UniProt Q16665); assay: LTEA_HepaRG_HIF1A: Life Technologies and Expression Analysis (LTEA) Assay for Hypoxia-inducible factor 1 (HIF1A) Trancription factor using HepaRG (AID 2283503)
Procedure, shortened: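 HepaRG, 48 h exposure, 8-pt half-log series from 100 uM, 0.5% DMSO vehicle, duplicates. Readout: HIF1A transcript by qRT-PCR (Fluidigm array), housekeeping-normalised. Bidirectional curve fit vs DMSO baseline.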

[15] = read-out: 3-Hydroxy-3-Methylglutaryl-CoA Synthase 2 (HMGCS2), HMGCS2 (gene 3158); assay: LTEA_HepaRG_HMGCS2: Life Technologies and Expression Analysis (LTEA) Assay for 3-Hydroxy-3-Methylglutaryl-CoA Synthase 2 (HMGCS2) using HepaRG (AID 2283504)
Procedure, shortened: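 Expression of HMGCS2 in human HepaRG liver cells is measured by qRT-PCR 48 h after dosing (highest 100 uM, half-log series, 0.5% DMSO). Values come from bidirectional concentration-response fitting with DMSO as baseline.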

HGF (gene 3082) = assay: LTEA_HepaRG_HGF: Life Technologies and Expression Analysis (LTEA) Assay for Hepatocyte Growth Facto (HGF) using HepaRG (AID 2283505)
Procedure, shortened: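 Gain or loss of HGF mRNA in human HepaRG liver cells after 48 h chemical exposure; eight concentrations up to 100 uM with 0.5% DMSO vehicle, quantified by TaqMan qRT-PCR.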

[16] = read-out: Insulin Like Growth Factor 1 (IGF1), IGF1 (gene 3479); assay: LTEA_HepaRG_IGF1: Life Technologies and Expression Analysis (LTEA) Assay for Insulin Like Growth Factor 1 (IGF1) using HepaRG (AID 2283506)
Procedure, shortened: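 Using human HepaRG liver cells, IGF1 transcript induction or suppression is measured 48 h after dosing across eight concentrations capped at 100 uM. Values derive from bidirectional concentration-response fitting with DMSO as baseline.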

[17] = read-out: DNA damage-inducible transcript 3 (DDIT3), DDIT3 (gene 1649); assay: LTEA_HepaRG_DDIT3: Life Technologies and Expression Analysis (LTEA) Assay for DNA damage-inducible transcript 3 (DDIT3) using HepaRG (AID 2283488)
Procedure, shortened: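 Changes in DDIT3 transcript, in either direction relative to 0.5% DMSO vehicle, were quantified by TaqMan qRT-PCR after 48 h chemical exposure of HepaRG cells at 8 concentrations, maximum 100 uM.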

Measured: AC50

Sequence of Hypoxia-inducible factor 1-alpha (Homo sapiens) (Q16665 whole entry, looked up): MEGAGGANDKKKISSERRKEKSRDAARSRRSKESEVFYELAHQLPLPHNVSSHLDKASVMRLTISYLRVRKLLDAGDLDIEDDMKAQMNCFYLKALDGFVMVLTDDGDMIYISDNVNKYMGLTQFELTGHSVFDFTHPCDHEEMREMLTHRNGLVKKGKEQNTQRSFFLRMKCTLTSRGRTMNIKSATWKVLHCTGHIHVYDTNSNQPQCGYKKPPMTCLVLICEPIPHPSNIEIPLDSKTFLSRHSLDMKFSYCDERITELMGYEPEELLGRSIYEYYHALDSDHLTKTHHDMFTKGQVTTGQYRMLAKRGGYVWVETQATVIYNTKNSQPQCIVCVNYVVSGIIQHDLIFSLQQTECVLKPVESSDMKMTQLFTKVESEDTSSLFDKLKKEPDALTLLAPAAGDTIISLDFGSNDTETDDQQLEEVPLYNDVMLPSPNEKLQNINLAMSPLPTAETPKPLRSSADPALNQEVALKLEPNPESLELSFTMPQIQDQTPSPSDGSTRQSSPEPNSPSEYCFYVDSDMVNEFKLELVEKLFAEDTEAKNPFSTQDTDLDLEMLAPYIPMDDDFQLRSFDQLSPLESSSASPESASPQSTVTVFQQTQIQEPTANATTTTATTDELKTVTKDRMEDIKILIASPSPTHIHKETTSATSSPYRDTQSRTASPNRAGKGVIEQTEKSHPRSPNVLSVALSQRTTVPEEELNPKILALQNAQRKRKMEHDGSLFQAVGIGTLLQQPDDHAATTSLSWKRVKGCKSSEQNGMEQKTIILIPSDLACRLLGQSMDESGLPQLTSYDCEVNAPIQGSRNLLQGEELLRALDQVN
Sequence of Cytochrome P450 3A7 (Homo sapiens) (P24462 whole entry, looked up): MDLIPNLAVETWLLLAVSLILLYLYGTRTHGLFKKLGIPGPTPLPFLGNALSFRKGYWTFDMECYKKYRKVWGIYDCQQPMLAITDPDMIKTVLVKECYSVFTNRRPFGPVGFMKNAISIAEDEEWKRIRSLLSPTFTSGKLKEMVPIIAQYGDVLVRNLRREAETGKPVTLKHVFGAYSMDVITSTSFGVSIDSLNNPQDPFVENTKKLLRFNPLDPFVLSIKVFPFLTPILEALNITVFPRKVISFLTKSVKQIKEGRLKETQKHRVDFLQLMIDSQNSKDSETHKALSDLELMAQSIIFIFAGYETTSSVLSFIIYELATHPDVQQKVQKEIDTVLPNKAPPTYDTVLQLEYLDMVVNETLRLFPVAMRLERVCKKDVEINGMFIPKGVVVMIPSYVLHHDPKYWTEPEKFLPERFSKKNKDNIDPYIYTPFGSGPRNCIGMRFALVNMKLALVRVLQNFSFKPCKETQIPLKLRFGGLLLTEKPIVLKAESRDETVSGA
Sequence of Cytochrome P450 3A4 (Homo sapiens) (P08684 whole entry, looked up): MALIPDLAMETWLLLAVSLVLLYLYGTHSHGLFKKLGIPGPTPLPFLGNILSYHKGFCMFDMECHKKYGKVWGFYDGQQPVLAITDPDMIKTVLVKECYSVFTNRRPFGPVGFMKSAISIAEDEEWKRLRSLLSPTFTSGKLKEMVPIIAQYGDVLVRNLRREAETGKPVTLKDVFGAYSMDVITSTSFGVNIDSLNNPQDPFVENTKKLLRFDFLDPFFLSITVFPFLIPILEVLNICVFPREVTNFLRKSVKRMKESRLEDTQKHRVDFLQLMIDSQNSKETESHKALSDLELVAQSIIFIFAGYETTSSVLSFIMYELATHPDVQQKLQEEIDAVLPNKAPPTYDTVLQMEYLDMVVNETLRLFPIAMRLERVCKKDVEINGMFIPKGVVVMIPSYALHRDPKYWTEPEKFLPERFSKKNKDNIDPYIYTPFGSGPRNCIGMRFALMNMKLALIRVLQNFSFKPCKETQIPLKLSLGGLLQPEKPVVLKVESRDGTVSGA

CC(C)(O)C(=O)Nc1ccc([N+](=O)[O-])c(C(F)(F)F)c1
inactive: [1] | [4] | [5] | CYP3A5 (gene 1577) | [7] | [8] | [9] | [10] | [11] | [12] | [13] | [14]
active: [2] 0.0411 µM | [3] 0.0388 µM | [6] 25 µM | [15] 44.8 µM | HGF (gene 3082) 0.0291 µM | [16] 0.0443 µM

CCCN(CCC)N=O
inactive: [1] | [17] | [2] | [4] | [5] | CYP3A5 (gene 1577) | [6] | [7] | [8] | [9] | [10] | [11] | [12] | [13] | [14] | [15] | HGF (gene 3082) | [16]

ClC(Cl)=C(c1ccc(Cl)cc1)c1ccc(Cl)cc1
inactive: [17] | [2] | [4] | [7] | [8] | [9] | [10] | [11] | [12] | [13] | [14] | HGF (gene 3082)
active: [1] 7.4 µM | [5] 8.96 µM | [6] 50 µM | [16] 50 µM

CN(C)c1nc(=O)n(C2CCCCC2)c(=O)n1C
inactive: [17] | [2] | [4] | [6] | [7] | [8] | [9] | [10] | [11] | [12] | [13] | [14] | [15] | HGF (gene 3082) | [16]
active: [1] 50 µM | [5] 28.6 µM

ClC1=C(Cl)[C@]2(Cl)[C@@H]3[C@@H]4C[C@@H]([C@H]5O[C@@H]45)[C@@H]3[C@@]1(Cl)C2(Cl)Cl
active: [17] 62.8 µM | [6] 0.0265 µM | [7] 34.2 µM | [8] 0.0248 µM | [9] 50 µM | [14] 0.0315 µM | [15] 50 µM | [16] 9.92 µM
inactive: [2] | [4] | [5] | [10] | [11] | [12] | [13] | HGF (gene 3082)
